Source: PubChem BioAssay AID1159580 (chemical genetic matrix, 2015)
Several values for one entry are separate records, joined by “and”; a condition that tells them apart may be missing. Equal values may be shown once. Hit rate of the full screen: of about 5,500 compounds, about 2,000 (36%) were called active. Another 18% or so got no clear call; they are omitted. Rule as the data show it: active = normalized growth mostly below about 0.91 (no sharp cut-off); inconclusive = no clear call, values can overlap the other calls; inactive = mostly above about 0.92. The list shows a part of the results.

Experiment: chemical genetic growth profiling, strain panel (AID 1159580);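 also: tested at 20 µM; growth read once vehicle control cultures reached saturation at 30 °C; 1 = growth at the plate median or of vehicle wells; lower values mean less growth of the strain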
Details: S. cerevisiae deletion strains, growth OD

Compound: CC(=O)[C@H]1CCC2C3CCC4=CC(=O)CC[C@]4(C)C3CC[C@@]21C (some centres not stated)
- normalized growth (locus YAL013W, strain DEP1, stronger effect = lower value): 0.963 (inactive)
- normalized growth (locus YAL021C, strain ccr4, stronger effect = lower value): 0.901 (active)
- normalized growth (locus YAL026C, strain drs2, stronger effect = lower value): 0.936 (inactive)
- normalized growth (locus YAL030W, strain snc1, stronger effect = lower value): 0.975 (inactive)
- normalized growth (locus YBL061C, strain skt5, stronger effect = lower value): 0.968 (inactive)
- normalized growth (locus YBR009C, strain hhf1, stronger effect = lower value): 0.909 (inactive)
- normalized growth (locus YBR021W, strain FUR4, stronger effect = lower value): 0.93 (inactive)
- normalized growth (locus YBR023C, strain chs3, stronger effect = lower value): 0.957 (inactive)
- normalized growth (locus YBR171W, strain sec66, stronger effect = lower value): 0.933 (inactive)
- normalized growth (locus YBR229C, strain ROT2, stronger effect = lower value): 0.981 (inactive)
- normalized growth (locus YBR231C, strain swc5, stronger effect = lower value): 0.951 (inactive)
- normalized growth (locus YBR279W, strain paf1, stronger effect = lower value): 0.994 (inactive)
- normalized growth (locus YCL011C, strain gbp2, stronger effect = lower value): 0.971 (inactive)
- normalized growth (locus YCL016C, strain dcc1, stronger effect = lower value): 0.963 (inactive)
- normalized growth (locus YCL029C, strain bik1, stronger effect = lower value): 0.735 (active)
- normalized growth (locus YCL061C, strain MRC1, stronger effect = lower value): 0.955 (inactive)
- normalized growth (locus YCL069W, strain vba3, stronger effect = lower value): 0.976 (inactive)
- normalized growth (locus YCR088W, strain abp1, stronger effect = lower value): 0.99 (inactive)
- normalized growth (locus YDL005C, strain med2, stronger effect = lower value): 0.987 (inactive)
- normalized growth (locus YDL035C, strain GPR1, stronger effect = lower value): 0.936 (inactive)
- normalized growth (locus YDL040C, strain nat1, stronger effect = lower value): 0.981 (inactive)
- normalized growth (locus YDL074C, strain BRE1, stronger effect = lower value): 0.862 (inactive)
- normalized growth (locus YDL101C, strain DUN1, stronger effect = lower value): 0.977 (inactive)
- normalized growth (locus YDL134C, strain PPH21, stronger effect = lower value): 0.962 (inactive)
- normalized growth (locus YDL185W, strain tfp1, stronger effect = lower value): 0.923 (inactive)
- normalized growth (locus YDL192W, strain arf1, stronger effect = lower value): 0.719 (active)
- normalized growth (locus YDR001C, strain nth1, stronger effect = lower value): 0.98 (inactive)
- normalized growth (locus YDR069C, strain doa4, stronger effect = lower value): 0.963 (inactive)
- normalized growth (locus YDR101C, strain arx1, stronger effect = lower value): 0.908 (active)
- normalized growth (locus YDR137W, strain rgp1, stronger effect = lower value): 0.49 (active)
- normalized growth (locus YDR150W, strain NUM1, stronger effect = lower value): 0.983 (inactive)
- normalized growth (locus YDR159W, strain sac3, stronger effect = lower value): 0.879 (inactive)
- normalized growth (locus YDR162C, strain NBP2, stronger effect = lower value): 0.583 (active)
- normalized growth (locus YDR195W, strain ref2): 1.29 [resistant] (active)
- normalized growth (locus YDR297W, strain sur2, stronger effect = lower value): 0.972 (inactive)
- normalized growth (locus YDR318W, strain mcm21, stronger effect = lower value): 0.671 (active)
- normalized growth (locus YDR334W, strain swr1, stronger effect = lower value): 0.985 (inactive)
- normalized growth (locus YDR335W, strain msn5, stronger effect = lower value): 0.948 (inactive)
- normalized growth (locus YDR388W, stronger effect = lower value): 0.854 (active)
- normalized growth (locus YDR392W, strain spt3, stronger effect = lower value): 0.247 (active)
- normalized growth (locus YDR502C, strain sam2, stronger effect = lower value): 0.77 (active)
- normalized growth (locus YEL003W, strain gim4, stronger effect = lower value): 0.931 (inactive)
- normalized growth (locus YEL037C, strain rad23, stronger effect = lower value): 0.974 (inactive)
- normalized growth (locus YEL061C, strain CIN8 (second series), stronger effect = lower value): 0.972 (inactive)
- normalized growth (locus YEL061C, strain CIN8, stronger effect = lower value): 0.971 (inactive)
- normalized growth (locus YER015W, strain faa2, stronger effect = lower value): 0.969 (inactive)
- normalized growth (locus YER016W, strain bim1, stronger effect = lower value): 0.953 (inactive)
- normalized growth (locus YER110C, stronger effect = lower value): 0.916 (inactive)
- normalized growth (locus YER111C, strain swi4, stronger effect = lower value): 0.954 (inactive)
- normalized growth (locus YER155C, strain BEM2 (second series), stronger effect = lower value): 0.555 (active)
- normalized growth (locus YER155C, strain BEM2, stronger effect = lower value): 0.991 (inactive)
- normalized growth (locus YER167W, strain BCK2, stronger effect = lower value): 0.93 (inactive)
- normalized growth (locus YFR010W, strain ubp6, stronger effect = lower value): 0.994 (inactive)
- normalized growth (locus YGL078C, strain dbp3, stronger effect = lower value): 0.961 (inactive)
- normalized growth (locus YGL086W, strain mad1, stronger effect = lower value): 0.743 (active)
- normalized growth (locus YGL167C, strain pmr1, stronger effect = lower value): 0.94 (inactive)
- normalized growth (locus YGL173C, strain kem1, stronger effect = lower value): 0.91 (inactive)
- normalized growth (locus YGL227W, strain vid30, stronger effect = lower value): 0.999 (inactive)
- normalized growth (locus YGL240W, strain doc1, stronger effect = lower value): 0.906 (inactive)
- normalized growth (locus YGL248W, strain PDE1, stronger effect = lower value): 0.968 (inactive)
- normalized growth (locus YGL253W, strain hxk2, stronger effect = lower value): 0.879 (active)
- normalized growth (locus YGR078C, strain PAC10, stronger effect = lower value): 0.898 (inactive)
- normalized growth (locus YGR135W, strain pre9, stronger effect = lower value): 0.731 (active)
- normalized growth (locus YGR229C, strain SMI1, stronger effect = lower value): 1.02 (inactive)
- normalized growth (locus YGR252W, strain gcn5, stronger effect = lower value): 0.924 (inactive)
- normalized growth (locus YHR013C, strain ard1, stronger effect = lower value): 1.06 (inactive)
- normalized growth (locus YHR027C, strain rpn1, stronger effect = lower value): 0.97 (inactive)
- normalized growth (locus YHR030C, strain SLT2, stronger effect = lower value): 0.925 (inactive) and 0.973 (inactive)
- normalized growth (locus YHR079C, strain IRE1 (second series), stronger effect = lower value): 0.85 (active)
- normalized growth (locus YHR079C, strain IRE1, stronger effect = lower value): 0.984 (inactive)
- normalized growth (locus YHR094C, strain hxt1, stronger effect = lower value): 0.907 (active)
- normalized growth (locus YHR129C, strain ARP1, stronger effect = lower value): 0.973 (inactive)
- normalized growth (locus YHR142W, strain chs7, stronger effect = lower value): 0.85 (active)
- normalized growth (locus YHR200W, strain rpn10, stronger effect = lower value): 0.884 (active)
- normalized growth (locus YIL066C, strain RNR3, stronger effect = lower value): 0.902 (inactive)
- normalized growth (locus YIL073C, strain SPO22, stronger effect = lower value): 0.893 (inactive)
- normalized growth (locus YIL125W, strain kgd1, stronger effect = lower value): 0.958 (inactive)
- normalized growth (locus YIR030C, strain dcg1, stronger effect = lower value): 0.922 (active)
- normalized growth (locus YJL092W, strain hpr5, stronger effect = lower value): 0.969 (inactive)
- normalized growth (locus YJL095W, strain BCK1 (second series), stronger effect = lower value): 0.869 (active)
- normalized growth (locus YJL095W, strain BCK1, stronger effect = lower value): 0.777 (active) and 0.981 (inactive)
- normalized growth (locus YJL115W, strain asf1, stronger effect = lower value): 0.98 (inactive)
- normalized growth (locus YJL129C, strain trk1, stronger effect = lower value): 0.865 (active)
- normalized growth (locus YJL134W, strain LCB3, stronger effect = lower value): 0.98 (inactive)
- normalized growth (locus YJL154C, strain vps35, stronger effect = lower value): 0.986 (inactive)
- normalized growth (locus YJL164C, strain tpk1, stronger effect = lower value): 0.929 (inactive)
- normalized growth (locus YJL166W, strain qcr8, stronger effect = lower value): 0.916 (inactive)
- normalized growth (locus YJL168C, strain set2, stronger effect = lower value): 0.934 (inactive)
- normalized growth (locus YJL187C, strain SWE1 (second series), stronger effect = lower value): 0.96 (inactive)
- normalized growth (locus YJL187C, strain SWE1, stronger effect = lower value): 0.969 (inactive)
- normalized growth (locus YJR043C, strain POL32, stronger effect = lower value): 0.986 (inactive)
- normalized growth (locus YJR066W, strain TOR1, stronger effect = lower value): 0.93 (inactive)
